This excerpt belongs to a sample that is enriched for hits.
Tg IFNy HTS: blocks Toxoplasma gondii growth in the presence of IFN-gamma | activity change, negative = inhibition, % (no concentration beside the values) | 69,000 compounds, 3.8% hits | Toxoplasma gondii growth in IFN-gamma-treated host cells; stronger effect = lower value; in the data active = activity change below about -70%, passing the limit was not always enough;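 note: host cells are HeLa cells infected with Toxoplasma gondii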
Numbers stand for hits; . = inactive; ! = not active in a repeat.

SMILES	Tg IFNy HTS
COCCCNC(=S)Nc1ccc(OC)cc1	.
CC1CCc2cc(F)ccc2N1C(=O)CSc1ncc(-c2ccccc2)n1C1CCCC1 (stereo not given)	-80.1
Cc1ccc2nc(C(=O)N3CCN(c4nnc(C(F)(F)F)s4)CC3)cn2c1	.
Cc1oc(-c2ccc(NC(=O)/C=C/c3ccccc3)cc2)nc1Cn1cccn1	-87
C=CCN(Cc1ccccc1C)C(=O)c1cccc2cnccc12	.
CCn1nc(C(C)C)cc1C(=O)Nc1ccc(CN2C(=O)NC(C)(C)C2=O)cc1	.
CC(C)(C)c1cc(-c2nc(-c3ccc(C(F)(F)F)cc3)no2)n(Cc2ccccc2)n1	.
CCCc1nc(C)cc(-c2ccc(F)c(CO)c2)n1	.
c1ccc(CN2CCN(c3ncnc4ccccc34)CC2)cc1	-86
Cc1nnc(-c2ccc3ccn(CC(=O)NCc4ccccn4)c3c2)o1	.
COc1ccc(CCN(C)CCc2ccc(OC)c(OC)c2)cc1OC	.
Cc1cc(OC(=O)C(c2ccccc2)C2CCCC2)c(Cl)c(C)c1Cl (stereo not given)	.
C#C[C@]1(O)CCC2C3CCc4cc(O)ccc4C3CC[C@@]21C (stereo not given in full)	-77.4
COc1ccc(OCC(=O)NCCO)cc1	.
CC(C)Nc1ncc(-c2nccn2CCc2cnc[nH]2)cn1	.
CCc1ccccc1NC(=O)Cn1c(=O)cc(-c2nc(C)no2)c2ccccc21	.
COc1cc([C@@H]2c3cc4c(cc3C(O[C@@H]3O[C@@H]5CO[C@@H](c6cccs6)OC5[C@H](O)[C@H]3O)C3COC(=O)[C@@H]32)OCO4)cc(OC)c1O (stereo not given in full)	-80
COc1cccc(CC(=O)N[C@@H]2c3ccccc3C3(CCNCC3)[C@H]2O)c1	.
Cc1cccc(C)c1NS(=O)(=O)c1cc2c3c(c1)CCC(=O)N3CCC2	.
Cc1nc(N2CCCC2)nc2c1CCN(S(=O)(=O)c1ccc(F)c(F)c1)CC2	.
CCCc1nn(C)cc1C(=O)NCC(=O)OCC	.
Cn1cc(C(=O)O)c(=O)c2ccccc21	.
CCc1ccc(NC(=O)C2=C(C)C(=O)OC23CCN(S(=O)(=O)CC)CC3)cc1	.
CCCCNc1nc(-c2nnc(-c3ccc(C)cc3)o2)nc2ccccc12	.
C=CCN1C(=O)CCC12CCC(NC(=O)c1c(C)noc1C)CC2 (stereo not given)	.
SMILES	Tg IFNy HTS
CCN1c2cc(C)ccc2-n2cccc2C12CCN(C(=O)c1ccccc1Br)CC2	.
O=S(=O)(NCc1csc2ccc(Cl)cc12)c1ccccc1	.
CCCn1nccc1C(=O)NCc1cc(F)cc2c(C)c(C)[nH]c12	.
COc1cccc(CC2CC(c3ccccc3)=NO2)c1OCc1c(Cl)cccc1Cl (stereo not given)	-96
CCc1nccc(CN2CCCC(c3nn(C)c(=O)n3CC)C2)n1 (stereo not given)	.
CCc1cc(-c2ccc3c(c2)OCCO3)ccc1NC(C)=O	.
Cc1cc(C)n(-c2ncnc3sc(-c4ccccc4)cc23)n1	-94
CC(C)(C)c1ccc(C23OC(=O)C4(CCCC4)C2OC(=O)C32CCCC2)cc1 (stereo not given)	-73.5
CCOC(=O)c1noc2nc(C)n(Cc3nc(-c4ccccc4C)oc3C)c(=O)c12	.
Cc1nc(CN2CCC(N(C)C)CC2C(=O)O)cs1 (stereo not given)	.
Cc1oc(-c2ccc(NC(=O)c3ccccc3Cl)cc2)nc1Cn1cccn1	-100
CCn1c(CC2CCNCC2)nn(Cc2noc(COC)n2)c1=O	.
COC(=O)c1c(NCCc2cccs2)c2ccc(F)cc2[nH]c1=O	.
COC(=O)c1sc2ccccc2c1Cl	.
Cn1ccnc1CN1CCC(c2cc(Cc3ccccc3)[nH]n2)CC1	.
CCOC(=O)c1nc(NCC2CCN(Cc3ccccc3F)CC2)c2ccccc2n1	.
Cc1cc(C)cc(NC(=O)Cn2ncc3c(N4CCCC4)ncnc32)c1	.
COc1ccc(NC(=O)c2cncc(NS(=O)(=O)c3ccc(Br)cc3)c2)cc1	.
Nc1cnc(-c2ccc(-c3ccn[nH]3)cc2)cn1	.
COc1ccc(S(=O)(=O)N2CSC[C@@H]2C(=O)NCCc2csc(-c3ccccc3)n2)cc1	.
CCc1nnc(CN2C[C@H]3OC(=O)N(CCCN4CCOCC4)[C@H]3C2)o1	.
CN1c2cc(Cl)ccc2C(=O)NC12CCN(C(=O)Nc1ccc3c(c1)OCCO3)CC2	.
CN(C)C(=O)[C@@]12CCCN(c3ncccn3)[C@H]1CN(Cc1ccc(Cl)cc1)C2	.
Cc1ccc(S(=O)(=O)NCCc2csc(-c3ccc(F)cc3)n2)c(C)c1	.
Cc1ccc(C)c(S(=O)(=O)N2CCC3(CC2)c2ncc(-c4cccc(F)c4)n2CCN3C)c1	.
SMILES	Tg IFNy HTS
Cc1ccc(OCCN(C)Cc2ccc(CO)o2)c(C)c1	.
Cc1cc(I)ccc1Nc1c(C(=O)NOCC2CC2)cc(F)c(F)c1F	-82
Cc1ccc(C(=O)N2CCn3cc(CN4CCCC4)nc3C2)cn1	.
CC(=O)C1(O)Cc2c(O)c3c(c(O)c2C(OC2CC(N)C(O)C(C)O2)C1)C(=O)c1c(O)cccc1C3=O (stereo not given)	-79.0
Cc1ccc(-c2nc(CSc3nc4c(=O)[nH]cnc4n3-c3ccc(C)cc3)c(C)o2)cc1	-94.9
CCOC[C@H]1CCC2C(CCN2C(=O)NCc2cccc(F)c2)O1 (stereo not given in full)	.
CCCN1C[C@H](C)[C@@H](OC)CN(C)C(=O)c2cc(NC(=O)C3CCC3)ccc2OC[C@@H]1C	.
O=C(Nc1ccccc1C(=O)Nc1cccc2ccccc12)Nc1cccc2ccccc12	.
Cc1nc2nnc3ccc(C(=O)N(C)C)cc3c2n1-c1ccccc1	.
O=C(c1cc2cccnc2n(Cc2ccccc2F)c1=O)N(CCc1ccccc1)Cc1ccccc1	.
O=C(Cn1c(=O)cc(C(=O)N2CCc3ccccc3C2)c2ccccc21)NCc1ccccc1	.
COc1cccc(CNc2nc(-c3nnc(-c4ccc(C)cc4)o3)nc3ccccc23)c1	.
CC(=O)Nc1ccc(Nc2nc(-c3nnc(-c4ccc(Cl)cc4)o3)nc3ccccc23)cc1	.
CC(C)CN(C[C@@H](O)[C@H](Cc1ccccc1)NC(=O)O[C@H]1CO[C@H]2OCC[C@H]21)S(=O)(=O)c1ccc(N)cc1	-72
CCC1(c2cccc(OS(=O)(=O)c3ccc(OC)c(OC)c3)c2)CCCCN(C)C1=O (stereo not given)	.
Cc1noc(-c2cc(=O)n(CC(=O)NC3CCCC3)c3ccccc23)n1	.
CN1C[C@H]2C3(CCN(CC4CCOCC4)CC3)CC[C@@]2(C(=O)N2CCCC2)C1	.
CC(C)CCN1C[C@@H]2CCN(C(=O)NC3CCCC3)CC[C@H]2S1(=O)=O	.
COc1ccc(Cl)cc1S(=O)(=O)N1CCc2nc(-c3ccc(C)cc3)sc2C1	.
CCOc1ccccc1NC(=O)N1CCC2(CC1)Nc1cc(F)ccc1-n1cccc12	.
Cc1oc(-c2ccc(OC(C)C)cc2)nc1Cn1c(=O)c2cccnc2n(-c2ccccc2)c1=O	.
Cc1cc(C)cc(N2CCN(C(=O)C3CCOC3)CC2=O)c1 (stereo not given)	.
Fc1ccc(-c2nc(N3CCN(c4ccccn4)CC3)ncc2-c2ncc[nH]2)cc1	-92
Cc1ccc2oc(=O)n(CC(=O)NCC3CCN(C(C)C)CC3)c2c1	.
CCN1c2cc(C)ccc2-n2cccc2C12CCN(C(=O)c1ccccc1OC)CC2	.
SMILES	Tg IFNy HTS
CCCCCCCCc1ccc(CCC(N)(CO)CO)cc1	-82!
CCc1ccc(NC(=O)N2CC[C@H]3CN(Cc4ccncc4)S(=O)(=O)[C@@H]3CC2)cc1	.
COc1ccc(-c2nccn2Cc2ccon2)c(OC)c1	.
CN(C)C(=O)N1CCO[C@@H]2[C@H]1CC[C@H]2OCCN1CCCC1	.
Cc1ccc(-c2cc(-c3ccccc3)nc3sc4c(c23)CCCC4)cc1	.
O=C(NO)c1cnc(N2CCN(S(=O)(=O)c3ccc4ccccc4c3)CC2)nc1	.
